Assay outcomes from PubChem BioAssay.
Rows were chosen to be rich in hits. Some 2.8% of all compounds tested hit in one or more screens of this group.
POLH inh: DNA polymerase eta (human) inhibition; Q9Y253; recombinant Pol eta, fluorescent DNA replication assay; Potency, µM (top dose mostly 114 µM), for the others: at the top dose activity change, negative = inhibition, most hits filed as inhibitors; actives 1.2% (n = 390,000); further: potency means the concentration at half of the fitted maximal effect; on the % scale 0 is the no-effect control and ±100 the full control effect
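Pol eta (10 nM) was preincubated with compounds for 15 min at room temperature, after which fluorescent replication substrate (50 nM final) was added to start the reaction. Fluorescence was read kinetically at 0 and 10 min.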
WRN helicase inh: inhibitors of human WRN helicase; WRN helicase unwinding, fluorescent forked duplex, kinetic; Q14191; actives 0.46% (n = 360,000); Potency, µM (highest dose often 114 µM), inactives show top-dose activity change, negative = inhibition, actives largely listed as inhibitors; further: potency means the concentration at half of the fitted maximal effect; on the % scale 0 is the no-effect control and ±100 the full control effect; nearly all actives have a fitted effect of over 55% in size
Target sequence (Q14191 whole entry, looked up): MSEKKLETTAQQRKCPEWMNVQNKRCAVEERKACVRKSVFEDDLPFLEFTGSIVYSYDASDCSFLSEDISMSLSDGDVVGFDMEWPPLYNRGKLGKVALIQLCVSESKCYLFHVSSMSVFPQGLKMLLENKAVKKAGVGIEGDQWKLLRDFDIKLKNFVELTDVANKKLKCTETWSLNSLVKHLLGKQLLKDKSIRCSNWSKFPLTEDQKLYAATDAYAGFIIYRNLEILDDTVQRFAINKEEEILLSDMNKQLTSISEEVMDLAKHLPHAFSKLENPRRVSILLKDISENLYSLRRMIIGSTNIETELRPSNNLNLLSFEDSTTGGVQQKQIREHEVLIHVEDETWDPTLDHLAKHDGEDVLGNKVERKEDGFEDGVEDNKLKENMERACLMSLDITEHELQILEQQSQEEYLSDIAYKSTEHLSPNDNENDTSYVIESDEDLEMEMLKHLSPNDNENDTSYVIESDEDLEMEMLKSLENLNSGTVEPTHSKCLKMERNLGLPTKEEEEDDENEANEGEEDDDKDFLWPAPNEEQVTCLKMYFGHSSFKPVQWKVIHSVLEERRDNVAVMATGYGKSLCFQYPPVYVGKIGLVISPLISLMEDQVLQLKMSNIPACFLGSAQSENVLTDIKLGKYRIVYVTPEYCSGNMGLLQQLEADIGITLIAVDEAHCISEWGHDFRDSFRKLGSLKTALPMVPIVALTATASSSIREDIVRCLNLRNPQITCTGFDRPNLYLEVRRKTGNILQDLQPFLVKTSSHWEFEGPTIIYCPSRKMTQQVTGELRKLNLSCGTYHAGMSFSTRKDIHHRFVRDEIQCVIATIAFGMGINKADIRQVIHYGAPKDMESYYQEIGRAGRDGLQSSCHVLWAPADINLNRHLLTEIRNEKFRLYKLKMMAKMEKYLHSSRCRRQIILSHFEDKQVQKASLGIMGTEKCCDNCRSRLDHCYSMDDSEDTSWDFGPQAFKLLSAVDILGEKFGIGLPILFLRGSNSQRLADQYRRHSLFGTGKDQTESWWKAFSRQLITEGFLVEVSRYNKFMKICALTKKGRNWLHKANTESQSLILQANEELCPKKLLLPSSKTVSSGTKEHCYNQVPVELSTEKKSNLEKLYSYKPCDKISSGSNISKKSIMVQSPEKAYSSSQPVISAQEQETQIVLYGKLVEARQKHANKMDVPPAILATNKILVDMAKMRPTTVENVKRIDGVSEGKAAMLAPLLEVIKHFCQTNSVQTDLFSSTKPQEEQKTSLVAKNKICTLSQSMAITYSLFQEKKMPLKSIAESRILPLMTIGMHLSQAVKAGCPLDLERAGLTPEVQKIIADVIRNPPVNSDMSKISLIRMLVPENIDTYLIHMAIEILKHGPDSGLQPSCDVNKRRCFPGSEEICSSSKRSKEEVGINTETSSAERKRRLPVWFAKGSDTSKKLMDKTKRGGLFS
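Enzyme (20 nM final) and test compound sit together 15 min at room temperature before substrate addition. Substrate is a single-forked duplex oligonucleotide (100 nM) labelled with fluorophore and quencher, with 2 mM ATP; helicase unwinding raises red fluorescence, read kinetically.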
Pol kappa inh: DNA polymerase kappa (human) inhibition. Q9UBT6. purified Pol kappa, fluorescent DNA synthesis assay, 10 min. Potency, µM (doses to about 107 µM), inactives show top-dose activity, negative = inhibition, actives largely listed as inhibitors. actives 0.53% (n = 400,000). AID 588579; further: potency means the concentration at half of the fitted maximal effect; on the % scale 0 is the no-effect control and ±100 the full control effect
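Pol kappa 10 nM + cpd, 15 min RT; start w/ substrate 50 nM final; fluorescence kinetic read, 0 and 10 min. Neg ctrl: buffer, no enzyme.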
POLI inh: inhibitors of human DNA polymerase iota. Pol iota fluorescent replication assay, 10 min. Potency, µM (titrated, usually from 115 µM), inactives show at the highest dose activity, negative = inhibition, actives largely listed as inhibitors. actives 1% (n = 390,000); further: potency means the concentration at half of the fitted maximal effect
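Pol iota at 10 nM preincubated 15 min with compounds at room temperature; reaction started with fluorescent substrate, 50 nM final. Fluorescence read kinetically at 0 and 10 min; buffer-only wells as negative control.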
Pol beta inh: blocks human DNA polymerase beta activity; P06746; Pol beta primer extension/strand displacement, fluorescence kinetic; Potency, µM (series often up to 114 µM), for inactives: at the top dose activity change, negative = inhibition, most hits filed as inhibitors; actives 1.3% (n = 340,000); AID 485314; further: potency means the concentration at half of the fitted maximal effect; on the % scale 0 is the no-effect control and ±100 the full control effect
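Human Pol beta at 10 nM; strand-displacement substrate 50 nM final. Compound exposure 15 min at room temperature before start, reaction 10 min at room temperature.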
PI5P4K alpha inh: PI5P4K alpha (human) kinase inhibition; P48426; PI5P4Kalpha enzyme, ADP-Glo luminescence, 60 min; active compounds read low; max response, %; actives 1.2% (n = 330,000); AID 652105; active means max response of -50% or lower; inconclusive means between -30% and -50%; inactive means -30% or higher; further: value at the top dose of about 77 µM; on the % scale 0 is the no-effect control and ±100 the full control effect
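Reactions run in 0.038 M HEPES pH 7.4, 0.28 mM EGTA, 0.1% CHAPS and 5% DMSO, with PI5P4Kalpha, substrate, compound and 5 microM ATP final, one hour at room temperature. Readout is ADP-Glo luminescence.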
The depositor's hits bear a star; ! = a repeat was not active; [ ] = dose if it differs, or a comment. Unless noted, the call rests on the fitted dose curve; in most records, active means well fitted curve in the direction sought with a large enough effect; inconclusive means small, poorly fitted or top-dose-only effect, or another doubt; inactive means no such curve, though single readings can be large; an effect the other way counts as inactive or inconclusive.

How did CCN(Cc1ccccc1)C(=O)c1cc2ccc3cccnc3c2[nH]1 do in these assays?
POLH inh: -21%; Pol kappa inh: 2%; POLI inh: 24%; Pol beta inh: 9%

What do the screens show for `O=c1[nH]c2cc(F)ccc2c2ccc(F)cc12`?
POLH inh: 20µM*; WRN helicase inh: -15%; Pol kappa inh: -23%; POLI inh: inconclusive; PI5P4K alpha inh: -28

Results for N#Cc1c(NC(=O)CCC(=O)O)sc2c1CCCCC2 ?
POLH inh: inconclusive; WRN helicase inh: -30%; Pol kappa inh: -13%; POLI inh: inconclusive; Pol beta inh: -10%; PI5P4K alpha inh: -74*

What do the screens show for `Cc1ccc(-n2nc3c(N4CCC(C(=O)NCc5ccc(C)o5)CC4)nnc(C)c3c2C)cc1`?
POLH inh: -17%; WRN helicase inh: 96%; Pol kappa inh: 7%; POLI inh: inconclusive; Pol beta inh: 0.4µM*; PI5P4K alpha inh: -8

Results for O=[N+]([O-])c1ccccc1/C=C/C=N/n1c(-c2cc(-c3ccccc3)n[nH]2)n[nH]c1=S ?
POLH inh: 32µM*; WRN helicase inh: -18%; Pol kappa inh: -16%; POLI inh: inconclusive; Pol beta inh: 10µM*; PI5P4K alpha inh: inconclusive

Results for Cc1nc2nc(C)c(CCC(=O)NCCCN3CCN(c4cccc(Cl)c4)CC3)c(C)n2n1 ?
POLH inh: -6%; WRN helicase inh: -10%[57.1 µM]; Pol kappa inh: 3%; POLI inh: 32µM*!; Pol beta inh: 15%; PI5P4K alpha inh: -6

Results for Cc1nc(NC(=O)COC(=O)/C=C/c2ccco2)c(Cl)cc1Cl ?
POLH inh: 28µM*; WRN helicase inh: -1%[11.6 µM]; Pol kappa inh: 71µM*; POLI inh: 32µM*; PI5P4K alpha inh: -30

What do the screens show for `CC(C)(C)n1ncc2c(=O)n(Cc3ccc(Cl)cc3C(F)(F)F)cnc21`?
Pol kappa inh: -12%; POLI inh: -22%

What do the screens show for `COc1ccc(-c2cc(C(C)=O)c(C)n2CCC(=O)NCc2ccc(F)cc2)cc1`?
POLH inh: -12%; Pol kappa inh: -3%[60.1 µM]; POLI inh: 3%; Pol beta inh: -15%

Results for CC(C)C(=O)NC(c1cccs1)c1cc([N+](=O)[O-])c2cccnc2c1O (centres undefined) ?
POLH inh: inconclusive; WRN helicase inh: -14%; Pol kappa inh: -9%; POLI inh: 33%; Pol beta inh: -1%; PI5P4K alpha inh: -84*

What do the screens show for `CC(=O)N1CCc2cc(Br)cc(S(=O)(=O)CCC(=O)N3CCN(c4ccccc4)CC3)c21`?
POLH inh: -4%; Pol kappa inh: -1%; POLI inh: -5%; Pol beta inh: 24%

Results for O=Cc1ccc(-c2nc3ccccc3s2)o1 ?
POLH inh: -7%; WRN helicase inh: -16%; Pol kappa inh: -12%; POLI inh: 29%; Pol beta inh: -22%; PI5P4K alpha inh: -4

Results for O=C(Nc1cccc(C(F)(F)F)c1)c1cc2ncc(Br)cn2n1 ?
POLH inh: -6%; WRN helicase inh: -5%; Pol kappa inh: -13%; POLI inh: inconclusive; Pol beta inh: -22%

What do the screens show for `Cc1nc2nc(C)n(-c3ccccc3)c2s1`?
POLH inh: 14µM*; WRN helicase inh: -6%; Pol kappa inh: -6%; POLI inh: inconclusive; Pol beta inh: -1%; PI5P4K alpha inh: inconclusive

How did Cc1ccc(CSC2=Nc3ccccc3C3=NC(CCC(=O)N4CCN(c5ccccc5)CC4)C(=O)N23)cc1 (centres undefined) do in these assays?
POLH inh: -16%; Pol kappa inh: 18%; POLI inh: 13%; Pol beta inh: 11%

What do the screens show for `Fc1ccc(-c2ccnc3nc(-n4cccc4)nn23)cc1`?
POLH inh: -18%; WRN helicase inh: -12%[57.1 µM]; Pol kappa inh: -3%; POLI inh: 79µM*; Pol beta inh: inconclusive

What do the screens show for `O=C(COc1ccccc1)Nc1nnc2n1CCS2`?
POLH inh: -4%; Pol kappa inh: -5%[60.1 µM]; POLI inh: 32%; Pol beta inh: -17%

Results for CC1CC(Nc2cccc(O)c2)=CC(=O)O1 (centres undefined) ?
POLH inh: -10%; WRN helicase inh: 2%; Pol kappa inh: -2%; POLI inh: -7%; Pol beta inh: 8%; PI5P4K alpha inh: 5
